Test results from PubChem BioAssay AID1986 (Sanford-Burnham Center for Chemical Genomics, 2009).
The campaign covered roughly 290,000 compounds. About 890 (0.31%) were called active. No stated cut-off is given here; in the data, active means inhibition mostly above about 52% (no sharp cut-off); inactive means mostly below about 76%. The full list was thinned out, with actives kept by preference.

Assay: inhibitors of HIV fusion peptide binding, primary screen, biochemical, uHTS, fluorescence dequenching (AID 1986)
Settings: cell-free peptide binding, 30 min, stronger effect = higher value
[1] = measured here: repeat confirmation average inhibition, at 18.6 µM

| SMILES | inhibition (at 20 µM) | inhibition [1] [%] |
| --- | --- | --- |
| O=C(CCCCCCCCC(=O)N/N=C/c1ccco1)N/N=C/c1ccco1 | -2.2% (inactive) | – |
| COc1ccc(OC)c(/C=C2\Oc3cc(OCC(=O)N4CC(O)C[C@H]4C(=O)O)ccc3C2=O)c1 (some centres not stated) | 2.3% (inactive) | – |
| Cc1ccc(Cc2c(C)[nH]c(=S)[nH]c2=O)cc1 | 0.1% (inactive) | – |
| COc1ccc(NC(=O)CSc2ccc3c4c(cccc24)C(=O)c2ccccc2-3)cc1 | 77% (active) | 96.6 |
| Cc1nc2ccc(S(=O)(=O)Nc3cc(-c4nc5cccnc5s4)ccc3C)cc2s1 | 3.9% (inactive) | – |
| Cc1ccccc1NC(=O)CN1C(=O)S/C(=C\c2ccc(-c3cccc(C(=O)O)c3C)o2)C1=O | 32% (inactive) | – |
| Cc1cc(C)c[n+](-c2nc3ccccc3nc2[N-]S(=O)(=O)c2ccc(Br)s2)c1 | 26.7% (inactive) | – |
| O=C(O)c1ccc(-n2cccc2/C=N\NC(=O)c2cc3cc(Br)ccc3o2)cc1 | 50.1% (active) | – |
| COc1cc(/C=C2/C(=O)NN(c3ccc(F)cc3)C2=O)cc(Cl)c1O | 39.2% (inactive) | – |
| CCc1ccc(-n2cccc2/C=C2/C(=N)N3C(=NC2=O)SN=C3S(C)(=O)=O)cc1 | 74.8% (active) | – |
| COc1ccc(-c2cc(-c3ccco3)[nH]c(=O)c2C#N)cc1OC | 40.7% (inactive) | – |
| COc1ccccc1NC(=O)c1nn(-c2ccc(F)c(F)c2)ccc1=O | -0.5% (inactive) | – |
| Cc1ccc(CN(C(=O)Cn2nnc3ccccc32)C(C(=O)NCc2ccco2)c2ccc(C)o2)cc1 (configuration not stated) | 0.4% (inactive) | – |
| CCOC(=O)C1=NOC(CNC(=O)c2c(-c3ccccc3Cl)noc2C)C1 (configuration not stated) | 0.6% (inactive) | – |
| CCCn1c(=O)c2sccc2n2c(CCCC(=O)NCc3cccnc3)nnc12 | -1.5% (inactive) | – |
| COc1ccccc1N1CCN(C(=O)CCc2ccc(S(=O)(=O)NCC(C)C)cc2)CC1 | 0.1% (inactive) | – |
| CS(=O)(=O)C1=NSC2=NC(=O)/C(=C\c3ccc(OC(=O)c4ccco4)cc3)C(=N)N21 | 47.4% (inactive) | – |
| COc1ccccc1C(=O)N/C(=C/c1ccc(Br)cc1)C(=O)NCCO | 7.1% (inactive) | – |
| CN(C)/C=c1\sc2c(C#N)cc(C(=O)c3ccc(Br)cc3)n2c1=O | 3.8% (inactive) | – |
| COc1ccc(CC(=O)Nc2c3c(nn2-c2cccc(Cl)c2)CS(=O)(=O)C3)cc1 | -2% (inactive) | – |
| Cc1ccc(NC(=O)CN2C(=O)S/C(=C\c3ccc(-c4cccc(C(=O)O)c4C)o3)C2=O)cc1 | 63.2% (active) | – |

| SMILES | inhibition (at 20 µM) | inhibition [1] [%] |
| --- | --- | --- |
| Cn1cccc1CC(=O)N/N=C\c1ccccc1 | -0.6% (inactive) | – |
| C=CCOc1ccc(C2/C(=C(\O)c3ccc4c(c3)OCCO4)C(=O)C(=O)N2CCCN2CCOCC2)cc1 (configuration not stated) | -1.6% (inactive) | – |
| COc1ccc(NC(=O)/C(C#N)=C\C=C\c2ccco2)cc1 | 73.2% (inactive) | -0.6 |
| CCOC(=O)c1ccc2c(c1)C1C=CCC1C(C(=O)OCC)N2 (configuration not stated) | 19.8% (inactive) | – |
| Cc1ccc(/C=C2/NC(=O)N(Cc3ccccc3F)C2=O)s1 | 64% (active) | 72.6 |
| Cc1cc(NC(=O)COC(=O)CCS(=O)(=O)c2ccc(Cl)cc2)no1 | 1.1% (inactive) | – |
| Cc1nc(Oc2cccc(Cl)c2)c2oc3ccccc3c2n1 | -0.8% (inactive) | – |
| N/C(=N\NC(=O)c1ccccc1Cl)c1cc2ccccc2oc1=O | 0.3% (inactive) | – |
| Cc1cc(C)c2nc(-c3cccnc3)cc(C(=O)Nc3ccc(S(=O)(=O)Nc4onc(C)c4C)cc3)c2c1 | 57% (active) | – |
| Cc1cc2nc(-c3ccc(SCc4ccc(C(=O)O)cc4)nc3)[nH]c2cc1C | 56.9% (active) | – |
| CCN(CC)c1ccc2cc(C(N)=O)/c(=N\NC(=O)c3ccncc3)oc2c1 | 97.7% (active) | 54.3 |
| CCOc1cc(/C=C2\C(=O)ON=C2c2ccccc2)cc(Br)c1O | 69.6% (active) | 108 |
| C[C@H]1c2cccc(O)c2C(O)=C2C(=O)[C@]3(O)C(O)=C(C(N)=O)C(=O)[C@@H](N(C)C)[C@@H]3[C@@H](O)[C@@H]21 | 16% (inactive) | – |
| CCOC(=O)c1c(S(=O)(=O)Nc2ccccn2)c(C)n(C)c1C | 2.8% (inactive) | – |
| CC(=O)c1cc(NC(=O)c2ccc(C)cc2)c(=O)oc1/C=C/N(C)C | 25.7% (inactive) | – |
| O=[N+]([O-])c1nn(-c2ccc3c(c2)OCCO3)n(O)c1=NCc1ccc(F)cc1 | -3.5% (inactive) | – |
| CCn1c(SCC(=O)NC(C)C)nnc1-c1cccs1 | -1.3% (inactive) | – |
| CS(=O)(=O)C1=NSC2=NC(=O)/C(=C\c3cccn3-c3ccccc3Cl)C(=N)N21 | 78.5% (active) | – |
| CCN(CC)C(=O)c1ccc(/C=C/c2c[nH]c3ccccc23)[n+](C)c1 | 91.3% (active) | 81.7 |
| c1ccc(-c2csc(-c3ccncc3)n2)cc1 | 0.1% (inactive) | – |
| CCCNc1c(F)c(F)c2c(C)c3ccccc3nc2c1F | 51.8% (active) | 159 |

| SMILES | inhibition (at 20 µM) | inhibition [1] [%] |
| --- | --- | --- |
| COc1ccccc1NC(=S)N=Nc1c(O)[nH]c2ccc(Br)cc12 | -1.3% (inactive) | – |
| COc1ccccc1CN1C(=S)SC(C)(C)C1NO (configuration not stated) | -0.5% (inactive) | – |
| CCn1c(SCC(=O)Nc2cc(C)on2)nnc1-c1ccc(S(=O)(=O)N2CCN(C)CC2)cc1 | -2.9% (inactive) | – |
| COc1ccc(CNC(=O)Cc2cn(C)c3ccccc23)c(OC)c1 | 0% (inactive) | – |
| O=C(CCCSc1ccccc1)Nc1nc(-c2ccco2)c(-c2ccco2)s1 | 58.7% (inactive) | 2.6 |
| Cc1ccc(/C=C(\C#N)C(=O)NC(C)C)o1 | 1.4% (inactive) | – |
| Cc1ccc2c(c1)S/C(=C/c1ccc[n+](C)c1)N2CCO | -0.9% (inactive) | – |
| Cc1ccc(N/N=C/c2ccc3c(c2)OCCO3)cc1Cl | 2.7% (inactive) | – |
| CCOC(=O)c1c(-c2ccccc2)csc1NC(=O)/C(C#N)=C/c1ccc(O)c(OC)c1 | 78.2% (active) | 53.4 |
| C=CCOC(=O)c1cc(-c2ccc(/C=C3\C(=O)NC(=O)C(C#N)=C3C)o2)ccc1Cl | -2.1% (inactive) | – |
| Cc1cc(NC(=O)OC2CCCCC2)ccc1[N+](=O)[O-] | -1.3% (inactive) | – |
| COc1cc(NC(=O)c2cnn3c(C(F)F)cc(C4CC4)nc23)c(OC)cc1Cl | -0.3% (inactive) | – |
| Nc1nc(-c2ccco2)c(-c2ccco2)s1 | 1.2% (inactive) | – |
| Cc1nn(-c2ccccc2)c(Cl)c1/C=C1\SC(=S)N(CCCCCC(=O)O)C1=O | 33% (inactive) | – |
| CSCC[C@H](NC(=O)N1CCn2c1nc1ccccc12)C(=O)N1CCCCC1 | 1.5% (inactive) | – |
| CCOC(=O)COc1ccc(/C=C2/SC(=Nc3ccccc3)N(Cc3cccnc3)C2=O)cc1OC | -2.8% (inactive) | – |
| O=C1NC(=Nc2ccccc2Cl)S/C1=C\c1cccc([N+](=O)[O-])c1 | 75.6% (inactive) | 29.4 |
| Cn1c(CCNC(=O)C(C)(C)C)nc2ccccc21 | 1.8% (inactive) | – |
| COc1ccc(/C=C2/SC(=S)N(Cc3ccccc3)C2=O)cc1O | -3.1% (inactive) | – |
| CCC12CN3CCN(CC(C3)/C1=N\NC(=O)c1ccc(F)cc1)C2 | 0.1% (inactive) | – |
